# Screening results deposited in PubChem by National Center for Advancing Translational Sciences (NCATS).
# Vaccinia Venus: vaccinia inhibition (Venus reporter); Vaccinia virus Venus reporter expression, fluorescence; Potency, µM (titrated, usually from 36.5 µM), hits mostly inhibitors; hit rate 0.46% among 330,000; AID 720580; calls by dose curve; tested in A549 cells; further: nearly all actives have a fitted effect of over 30% in size
# HCMV inh: inhibitors of human cytomegalovirus; activity change, negative = inhibition, % at 57.5 µM; hit rate 4.5% among 410,000; HFF cells, HCMV-luciferase reporter, 72 h; active compounds read low; in the data active means activity change below about -60%; inconclusive means no clear call, values can overlap the other calls; inactive means above about -39%
#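 Compounds were evaluated in HFFs infected with an HCMV luciferase reporter virus (MOI 1 PFU/cell). Luciferase in lysates collected 72 h post infection served as the replication measure.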
# TbPYK inhibitor: blocks Trypanosoma brucei pyruvate kinase. Q57TT1. TbPYK enzyme, Kinase-Glo Plus ATP luminescence, 45 min. Potency, µM (highest dose often 76.8 µM), actives largely listed as inhibitors. hit rate 0.12% among 410,000. AID 624173; further: nearly all actives have a fitted effect of over 50% in size
#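 Assay buffer: 50 mM TEA pH 7.2, 100 mM KCl, 10 mM MgCl2, 0.05% BSA, 0.01% Tween-20. Pyruvate kinase from T. brucei plus substrate met compound, then ADP (130 uM final). Luminescence was read post 45 min RT.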
# Vaccinia mCherry: vaccinia inhibition (mCherry reporter) | hit rate 0.63% among 310,000 | Vaccinia virus mCherry reporter infection, fluorescence | Potency, µM (highest dose often 36.5 µM), actives largely listed as inhibitors; calls by dose curve; tested in A549 cells; further: nearly all actives have a fitted effect of over 35% in size
# LmPK inh: blocks Leishmania mexicana pyruvate kinase activity. hit rate 0.37% among 290,000. purified LmPK, Kinase-Glo ATP luminescence, 1 h. Potency, µM (doses to about 57.5 µM), hits mostly inhibitors. Q27686
# Target sequence (Q27686 whole entry, looked up): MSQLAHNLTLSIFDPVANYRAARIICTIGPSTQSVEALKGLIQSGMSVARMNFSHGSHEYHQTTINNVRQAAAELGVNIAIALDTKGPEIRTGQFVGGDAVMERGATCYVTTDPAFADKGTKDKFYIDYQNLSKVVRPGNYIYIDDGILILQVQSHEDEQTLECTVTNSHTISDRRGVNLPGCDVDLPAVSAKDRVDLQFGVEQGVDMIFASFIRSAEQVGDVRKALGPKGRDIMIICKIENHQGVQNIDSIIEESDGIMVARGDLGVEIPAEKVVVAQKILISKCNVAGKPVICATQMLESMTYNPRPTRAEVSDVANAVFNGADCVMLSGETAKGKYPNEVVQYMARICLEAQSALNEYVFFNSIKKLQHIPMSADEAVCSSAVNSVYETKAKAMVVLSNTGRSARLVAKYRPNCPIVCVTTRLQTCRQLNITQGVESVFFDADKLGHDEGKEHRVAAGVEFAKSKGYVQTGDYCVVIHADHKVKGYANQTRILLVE
#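 In 50 mM imidazole pH 7.2 with 7 mM MgCl2, LmPK (0.1 nM) turned over PEP (0.5 mM) and ADP (0.1 mM) for 1 h at room temperature. Luciferase read-out of ATP.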
# A number is an active result; n = inactive; u = inconclusive; x = not tested or not shown; [ ] = another dose, or the depositor's remark. Most compounds without a hit are left out; they make up all but 5% or so of the library. Unless noted, the call rests on the fitted dose curve; in most records, active means well fitted curve in the direction sought with a large enough effect; inconclusive means small, poorly fitted or top-dose-only effect, or another doubt; inactive means no such curve, though single readings can be large; an effect the other way counts as inactive or inconclusive.
SMILES,Vaccinia Venus,HCMV inh,TbPYK inhibitor,Vaccinia mCherry,LmPK inh
Cc1ccc(NCCN(C)C)c2c(=O)c3cc(O)ccc3sc12,u,-99,n,1.4µM,x
COCCN1Cc2cccc(C(=O)Nc3cccc(-c4nc5ccccc5[nH]4)c3)c2C1=O,u,-69,n,u,n
CC(=O)c1ccc(C(=O)N2CCCC(N3CCN(c4ccc(F)cc4)CC3)C2)s1 (stereo unspecified),n,n,n,n,n
COc1ccc(CN2CCC(=O)N([C@H](CO)c3ccccc3)CC2)cc1OC,n,n,n,n,n
O=C(Nc1ccc(S(=O)(=O)NC2=NCCCCC2)cc1)c1ccc(C(F)(F)F)cc1,x,-67,n,x,n
N#CC(C#N)=c1ccc2c(c1)N1C3=C(CCCC3)CC3CCCCC31N=2 (stereo unspecified),n,-95,u,x,18µM
Nc1ccn([C@@H]2O[C@H](CNC(=O)[C@@H](Cc3cccnc3)NC=O)[C@@H](O)[C@H]2O)c(=O)n1,n,n,n,n,x
O=C(/C=C/c1ccc(Br)cc1)NC(=O)c1ccccc1O,u,-102,n,u,n
Cc1c(Cl)cccc1-c1ccc(C(=O)Nc2ccc3oc(-c4cccnc4)nc3c2)o1,n[7.34 µM],u,n,n[7.34 µM],x
CCCNC(=O)C(Cc1cccc(Br)c1)NC(=O)c1ccc(C#N)cc1 (stereo unspecified),n,n,n,n,x
CCn1c(CNc2ccc(Cl)cc2)nnc1SCc1ccc(Cl)cc1,n,n,n,u,n
C=C[C@H](Cc1ccccc1)N(Cc1ccccc1)S(=O)(=O)N(Cc1ccccc1)[C@H](C=C)Cc1ccccc1,n,-85.7,n,u,x
CC(C)N(C(=O)CSc1nc(Cc2ccccc2)nc2ccccc12)C(C)C,x,n,n,x,n
COc1ccc(Cc2c(-c3ccc(OC)c(OC)c3)nc3c(C)cc(Br)cn23)c(C)c1,n,-61,n,n,x
OC(CNc1nc(C(F)(F)F)nc2ccccc12)c1ccccc1 (stereo unspecified),n,-66,n,n,n
CCOC(=O)N1CCN(C(=O)c2ccc3c(c2)ncn3C2CCCC2)CC1,n,-62,n,n,n
CC(C)C[C@H]1CNC(=S)N1CC1CCCN1C[C@H](Cc1ccccc1)N1C[C@H](Cc2ccc(O)cc2)N(CC2CCCCCC2)C1=S (stereo partly specified),u,-100.8,n,u,x
CCOC(=O)C1(Cc2cccc(OC)c2)CCN(Cc2ccccc2)CC1,n,n,n,n,n
CC[n+]1ccnc2ccccc21,12.6µM,x,x,17.8µM,x
O=S(=O)(c1ccc(Br)cc1)N1CCN=C1SCc1cccnc1,n,-68.5,n,n,n[11.5 µM]
Cn1cccc1/C=N/n1c(-c2ccc(Cl)cc2)n[nH]c1=S,n,u,u,x,n
NS(=O)(=O)c1ccc(CCNC(=O)c2ccc3c(c2)N(Cc2ccccc2)CCS3)cc1,n,-64.2,n,n,n
COc1ccc(Cl)cc1C1CC(=O)Nc2cc3c(cc21)OCCO3 (stereo unspecified),n[7.34 µM],-92,n,n[7.34 µM],x
CC(C)c1ccc(NC(=O)CSc2nc(=O)n(Cc3ccccn3)c3c2CCC3)cc1,n[7.34 µM],-102.3,n,n[7.34 µM],x
Cc1cccc(C(=O)N(Cc2nc3ccccc3c(=O)[nH]2)C2CCCCC2)c1,n,-79,n,n,n
SMILES,Vaccinia Venus,HCMV inh,TbPYK inhibitor,Vaccinia mCherry,LmPK inh
COCCNC(=S)NCCCNc1nc2cc3c(cc2cc1C#N)OCO3,n,n,n,n,n
C/C(CCC12CC3CC(CC(C3)C1)C2)=N\NC(N)=S,u,n,n,11.2µM,n
CCC(=O)N(C1=C(NC(C)C)C(=O)c2ccccc2C1=O)C(C)C,x,u,n,x,n
CN1C(=O)C(=O)/C(=C(/O)c2ccc(Br)cc2)C1c1cccc([N+](=O)[O-])c1 (stereo unspecified),x,n,n,x,n
CCOc1ccc(OCC)c(NC(=O)CSc2nnnn2CC)c1,n,n,n,n,n
c1ccc(CNc2c3ccccc3nc3ccccc23)cc1,11µM,-100,n,u,n
Cc1ccc(C2=NN(C(=O)CCC(=O)O)C(c3cn(-c4ccccc4)nc3-c3ccc(C)cc3)C2)cc1 (stereo unspecified),x,-60,n,x,n[11.5 µM]
Cc1ccc(S(=O)(=O)Oc2ccccc2/C=N/N=C(N)N)cc1,n,u,n,u,n
CCCC(C)C(=O)Nc1ccc(Cl)cc1Cl (stereo unspecified),n,-77.8,n,x,n
CC(C)(C)c1nc(SCC(=O)NCc2ccco2)c2ccccc2n1,n,-88,n,n,n
O=C(CN1C(=O)c2cccc3cccc1c23)Nc1ccccc1C(=O)NCc1ccco1,n,-61,n,u,x
CN(C)c1oc(/C=C/c2ccccc2)nc1C#N,n,n,n,n,n
CC1C/C(=C\c2cccnc2)C(=O)/C(=C/c2cccnc2)C1 (stereo unspecified),8.91µM,-100.9,n,u,n
CCOc1ccc(C(=O)Nc2ccc(OCc3cc(=O)n4cccc(C)c4n3)cc2)cc1,n,n,n,n,x
COC12C(COC(N)=O)C3=C(C(=O)C(C)=C(N)C3=O)N1CC1C2N1C (stereo unspecified),u,-105,n,u,n
Cc1ccc(NC(=O)CCCc2c[nH]c3ccccc23)nc1,x,-98,n,x,n
Cc1cc(N2CCCC2)nc(-c2ccccc2O)n1,n,-102,n,n[1.46 µM],n
COc1ccc(OC)c(NC(=O)CN(c2ccccc2OC)S(=O)(=O)c2ccc(C)cc2)c1,n,-100,n,n,x
CCOc1ccc(-n2c(=O)[nH]cc(C(=O)N3CCc4ccccc43)c2=O)cc1,2.82µM,n,n,u,n
CCS(=O)(=O)c1ccc(O)c(NC(=O)Nc2ccccc2OC)c1,n,n,n,n,n
COC(=O)c1ccc(NC(=S)NCc2ccco2)cc1,n,u,n,n,n
CCN(CC)CCC(=O)N1C/C(=C/c2ccccc2)C(=O)/C(=C\c2ccccc2)C1,u,-100,n,u,x
COc1cc2c(cc1OC)CN(Cc1ccc(C)s1)CC2,n,-95,n,x,n
Cc1ccc(NC(=O)CCC(=O)N2CCN(S(=O)(=O)c3ccc(C)cc3)CC2)cc1,x,n,n,x,x
COc1cc2c(cc1OC)C(C)N(C(=O)c1sccc1C)CC2 (stereo unspecified),x,u,n,x,n
CCc1[nH]nc(C(=O)NC2CCCc3c2cnn3-c2cc(C)cc(C)c2)c1C (stereo unspecified),n,u,n,u,n
COc1ccccc1C(=O)O/N=C(\N)c1ccccn1,n,n,n,n,u
COc1cccc(/C=N/NC(=O)c2ccc(-c3ccccc3)cc2)c1O,u,-98,n,4.5µM,n
Cc1ccc(NC(=O)N2CCc3ccccc32)cc1C,n,n,n,n,u
